Corrected activity, negative = more killing and z-score data for 56 compounds are collected here from PubChem BioAssay AID1508625 (Wald Lab, School of Medicine, Case Western Reserve …, 2021).

The nature of the test: small molecules boosting NK-mediated OVCAR3 lysis – imaging, primary NK cells, calcein-AM imaging, primary screen (AID 1508625).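 For z-score: more negative robust z means stronger NK killing of tumor cells.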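 Note: compound given to NK cells 16 h before adding targets at 1.5 to 1 ratio.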 Conditions: OVCAR3 lysis by primary NK cells, at 5 µM; z-score: measured here: robust Z-score, single-point normalisation.

SMILES strings stand for the structures.

For the compound `CC1=C(C(=O)OC(C)C(C)(C)C)C(c2ccccc2)NC(=O)N1` (configuration not stated), the corrected activity, negative = more killing is -4.55% and the z-score is -1.71.
Taken in the same sequence, the figures for `O=C(NN=C1CCCCC1)C(=O)Nc1ccc(Cl)cc1` were -4.69% and -1.99.
The like results for `CCc1ccc(-c2nc3ccccc3c(C(=O)O)c2C)cc1` were, in that order, -3.44% and -1.41.
The like results for `O=C1C2C3C=CC(CC3)C2C(=O)N1c1ccccc1[N+](=O)[O-]` (configuration not stated) were, in that order, -2.44% and -1.04.
Take `O=C(Nc1ccc2nn(-c3cccc(Cl)c3)nc2c1)c1cccc2ccccc12`: the corrected activity, negative = more killing was -3.42% and the z-score was -1.21.
For `Cc1cc(C)n(C(=O)c2ccc(S(=O)(=O)N3CCCCCC3)cc2)n1`, the corrected activity, negative = more killing was -2.63% and the z-score is -1.46.
The like results for `Cc1cc(C)cc(NC(=O)c2ccccc2OCC(=O)N2CCc3ccccc32)c1` were, in that order, -2.33% and -1.3.
Turning to `CCOC(=O)c1c(NC(=O)c2ccccc2F)sc(C(=O)Nc2cccc(Cl)c2)c1C`, the corrected activity, negative = more killing was -1.46% and the z-score was -0.517.
For `CCN(C(=O)c1cc2c(=O)n3cccc(C)c3nc2s1)c1ccccc1`, the corrected activity, negative = more killing is -6.23% and the z-score was -1.77.
Taken in the same sequence, the figures for `O=[N+]([O-])c1ccc(Nc2ncnc3ccccc23)cc1` were -1.89% and -1.01.
Turning to `CC1=NN(C(=O)C(C)C)C(O)(c2ccccc2)C1` (configuration not stated), the corrected activity, negative = more killing was -7.14% and the z-score was -3.83.
The like results for `COc1ccc(N(CC(=O)Nc2c(C)n(C)n(-c3ccccc3)c2=O)S(C)(=O)=O)c(OC)c1` were, in that order, -0.645% and -0.246.
With `Cc1ccc(C(=O)Nc2cccc(C(=O)O)c2)cc1S(=O)(=O)Nc1ccc(Br)cc1`, the corrected activity, negative = more killing is -15% and the z-score is -3.16.
Consider `O=C(O)C1CSC(c2cccs2)=N1` (configuration not stated), for which the corrected activity, negative = more killing was -4.41% and the z-score was -1.19.
`CCOc1ccc(C2C(=C(O)c3ccccc3)C(=O)C(=O)N2CCO)cc1` (configuration not stated): the corrected activity, negative = more killing is -2.61% and the z-score was -0.996.
The like results for `O=C(CSc1nnc(-c2cccc(Br)c2)o1)c1ccc2c(c1)CCCC2` were, in that order, -3.57% and -1.33.
On to `O=C(NCC1CCCO1)Nc1cccc(Cl)c1` (configuration not stated), for which the corrected activity, negative = more killing was 1.53% and the z-score was 0.544.
The like results for `CCc1ccccc1-n1cnc2cc(C(=O)NCc3ccc(C)cc3)ccc21` were, in that order, -4.47% and -1.2.
In the case of `Cc1cc(C)cc(-n2cnc3cc(C(=O)NC4CCCCC4C)ccc32)c1` (configuration not stated), the corrected activity, negative = more killing is -2.86% and the z-score is -0.771.
Taken in the same sequence, the figures for `CC(=O)c1ccc(NC(=O)c2ccc(N)cc2)cc1` were -8.59% and -1.81.
Take `CC(C)NCCOCCOc1cccc(Br)c1`: the corrected activity, negative = more killing was -3.24% and the z-score was -1.21.
The like results for `O=C1C2CC=C(Cl)CC2C(=O)N1CC1OCCc2ccccc21` (configuration not stated) were, in that order, -3.37% and -1.29.
Taken in the same sequence, the figures for `O=c1cc(O)c2c(n1-c1ccccc1)CCCC2` were -7.04% and -2.18.
For `COc1cc2c(cc1NC(=O)Nc1cc3oc4ccccc4c3cc1OC)oc1ccccc12`, the corrected activity, negative = more killing was -6.21% and the z-score is -1.85.
The like results for `COC(=O)c1ccc(CN2CCN3CCCC3C2C2CCCCC2)cc1` (configuration not stated) were, in that order, -2.78% and -1.21.
As for `CCOc1ccc(C2C(=C(O)c3ccc(Cl)cc3)C(=O)C(=O)N2c2nc3ccccc3s2)cc1` (configuration not stated), the corrected activity, negative = more killing is -4.47% and the z-score is -1.71.
Taken in the same sequence, the figures for `O=C(Nc1ccccc1[N+](=O)[O-])C12CC3CC(CC(C3)C1)C2` were -1.55% and -0.55.
For `CCCOc1ccc(C(=O)Nc2ccc3oc(-c4ccccc4)nc3c2)cc1`, the corrected activity, negative = more killing was -3.03% and the z-score is -1.07.
Taken in the same sequence, the figures for `Cc1ccc(OCc2ccc([N+](=O)[O-])cc2)cc1C` were -1.29% and -0.719.
Taken in the same sequence, the figures for `CC(C)c1ccc(NC(=O)C2c3ccccc3C(=O)N(C)C2c2cccs2)cc1` (configuration not stated) were -7.64% and -1.9.
With `CCOC(=O)c1c(NC(=O)c2cc([N+](=O)[O-])ccc2N2CCCCCC2)sc2c1CCCC2`, the corrected activity, negative = more killing is -2.4% and the z-score is -0.744.
In the case of `COCCNCC(O)Cn1c2ccccc2c2ccccc21` (configuration not stated), the corrected activity, negative = more killing is 2.4% and the z-score was 0.916.
The like results for `O=C(CCCN1C(=O)c2cccc3cccc(c23)C1=O)NCCO` were, in that order, -1.75% and -0.651.
For the compound `CC(=O)NCCNC(=O)c1ccc(Cn2c(=S)[nH]c3cc4c(cc3c2=O)OCO4)cc1`, the corrected activity, negative = more killing is -3.96% and the z-score is -1.05.
The like results for `CCCCOc1ccccc1C1NC(=O)NC(C)=C1C(=O)OCC(F)(F)F` (configuration not stated) were, in that order, -3.61% and -1.36.
Taken in the same sequence, the figures for `Cc1ccccc1OCC(=O)N1N=C2CCCCC2C1(O)C(F)(F)F` (configuration not stated) were -5.48% and -2.09.
In the case of `NC(=O)CN1CCOCCN(CC(N)=O)CCOCC1`, the corrected activity, negative = more killing was -12.6% and the z-score is -2.65.
The like results for `CCc1noc(C)c1C(=O)N1CC(C)OC(C)C1` (configuration not stated) were, in that order, -2.62% and -1.08.
With `COc1ccc(C)cc1NC(=O)c1cc(S(=O)(=O)NC2CCCCC2C)ccc1F` (configuration not stated), the corrected activity, negative = more killing is -0.89% and the z-score is -0.24.
The like results for `Cn1c(SCC(=O)Nc2cc(C(F)(F)F)ccc2Cl)nc2c([nH]c3ccccc32)c1=O` were, in that order, -6.37% and -1.58.
Taken in the same sequence, the figures for `CCC1CCCCN1C(=O)c1sc2ncn(Cc3ccccc3F)c(=O)c2c1C` (configuration not stated) were -3.67% and -1.34.
The like results for `COc1ccc(Cn2c(=S)[nH]c3cc(C(=O)NCc4ccccc4Cl)ccc3c2=O)cc1` were, in that order, -10.8% and -3.45.
As to `Cc1oc(-c2cccc(Br)c2)nc1CN1CCC(C(=O)NCc2ccc(Cl)cc2)CC1`, the corrected activity, negative = more killing is -6.33% and the z-score was -1.71.
For `Cc1ccc(-c2cc(C(=O)O)c3cc(Cl)ccc3n2)cc1C`, the corrected activity, negative = more killing is -3.58% and the z-score was -1.47.
Consider `CN1C(=O)c2ccccc2Sc2ccc(C(=O)O)cc21`, for which the corrected activity, negative = more killing is -8.06% and the z-score is -2.17.
Taken in the same sequence, the figures for `COc1cccc(C(=O)N2CCN(CC3CC=CCC3)CC2)c1OC` (configuration not stated) were -3.28% and -1.46.
Taken in the same sequence, the figures for `CCC(C)NC(=O)c1ccc2c(=O)n(Cc3ccccc3OC)c(=S)[nH]c2c1` (configuration not stated) were -7.22% and -1.91.
Take `COC(=O)c1c(NC(=O)c2cc3ccccc3c(=O)o2)sc2c1CCC(C)C2` (configuration not stated): the corrected activity, negative = more killing was -0.836% and the z-score was -0.344.
The like results for `O=C(Nc1ccc([N+](=O)[O-])cc1)c1cc2c(=O)n3ccccc3nc2s1` were, in that order, -3.21% and -0.91.
For the compound `N#Cc1c(NC(=O)CN2C(=O)C3CC=C(Cl)CC3C2=O)sc2c1CCC2` (configuration not stated), the corrected activity, negative = more killing was -0.241% and the z-score was -0.0746.
For the compound `COc1ccc(C(=O)Nc2ccc(-c3nc4cc(C)cc(C)c4o3)cc2)cc1OC`, the corrected activity, negative = more killing was 2.2% and the z-score was 0.681.
For the compound `COc1ccccc1Nc1ncc(C(=O)N2CCC(Cc3ccccc3)CC2)c2ccccc12`, the corrected activity, negative = more killing is -5.51% and the z-score is -1.37.
Consider `CCCSc1nc2c([nH]c3ccccc32)c(=O)n1-c1ccc(F)cc1`, for which the corrected activity, negative = more killing is -3.57% and the z-score is -0.888.
Take `Cn1c(SCc2c[nH]c3cc([N+](=O)[O-])ccc23)nc2sc3c(c2c1=O)CCCC3`: the corrected activity, negative = more killing was -1.25% and the z-score is -0.47.
The like results for `O=C(Cn1cnc2ccccc2c1=O)NCCC(=O)N1CCOCC1` were, in that order, -5.47% and -1.74.
Consider `O=C(c1cccc(F)c1)N1CCN=C1SCc1ccc(Br)cc1`, for which the corrected activity, negative = more killing is -4.87% and the z-score was -1.2.
